Where “and” joins values, the source holds several entries; their conditions need not be identical. Equal entries are not always repeated. Screen size: about 5,500 compounds; about 2,000 (36%) were called active. Inconclusive results (about 18%) are left out. This is one part of the list. Unmarked numbers belong to inactive results. Cut-off read from the data, not from the text of the source: active = normalized growth mostly below about 0.91 (no sharp cut-off); inconclusive = no clear call, values can overlap the other calls; inactive = mostly above about 0.92.
Assay: chemical genetic growth profiling, strain panel (AID 1159580);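 note: tested at 20 µM; growth read once vehicle control cultures reached saturation at 30 °C; 1 = growth at the plate median or of vehicle wells; lower values mean less growth of the strain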
Details: S. cerevisiae deletion strains, growth OD

Cc1c(O)c(O)cc2c1CC=C1[C@@]2(C)CC[C@@]2(C)C3C[C@](C)(C(=O)O)CC[C@]3(C)CC[C@]12C (stereo partly specified)
normalized growth (locus YAL021C, strain ccr4, stronger effect = lower value): 0.711 (active) | normalized growth (locus YAL026C, strain drs2, stronger effect = lower value): 0.422 (active) | normalized growth (locus YAL030W, strain snc1, stronger effect = lower value): 0.541 (active) | normalized growth (locus YBL061C, strain skt5, stronger effect = lower value): 0.533 (active) | normalized growth (locus YBR009C, strain hhf1, stronger effect = lower value): 0.265 (active) | normalized growth (locus YBR021W, strain FUR4, stronger effect = lower value): 1 | normalized growth (locus YBR023C, strain chs3, stronger effect = lower value): 0.471 (active) | normalized growth (locus YBR171W, strain sec66, stronger effect = lower value): 0.842 (active) | normalized growth (locus YBR229C, strain ROT2, stronger effect = lower value): 0.966 | normalized growth (locus YBR231C, strain swc5, stronger effect = lower value): 0.326 (active) | normalized growth (locus YBR279W, strain paf1, stronger effect = lower value): 0.41 (active) | normalized growth (locus YCL011C, strain gbp2, stronger effect = lower value): 0.377 (active) | normalized growth (locus YCL016C, strain dcc1, stronger effect = lower value): 0.571 (active) | normalized growth (locus YCL029C, strain bik1, stronger effect = lower value): 0.947 | normalized growth (locus YCL061C, strain MRC1, stronger effect = lower value): 0.635 (active) | normalized growth (locus YCL069W, strain vba3, stronger effect = lower value): 0.668 (active) | normalized growth (locus YCR088W, strain abp1, stronger effect = lower value): 0.738 (active) | normalized growth (locus YDL005C, strain med2, stronger effect = lower value): 0.413 (active) | normalized growth (locus YDL035C, strain GPR1, stronger effect = lower value): 0.872 | normalized growth (locus YDL040C, strain nat1, stronger effect = lower value): 0.738 (active) | normalized growth (locus YDL074C, strain BRE1, stronger effect = lower value): 0.797 | normalized growth (locus YDL101C, strain DUN1, stronger effect = lower value): 0.924 | normalized growth (locus YDL185W, strain tfp1, stronger effect = lower value): 1.01 | normalized growth (locus YDL192W, strain arf1, stronger effect = lower value): 0.889 (active) | normalized growth (locus YDR001C, strain nth1, stronger effect = lower value): 0.766 (active) | normalized growth (locus YDR069C, strain doa4, stronger effect = lower value): 0.459 (active) | normalized growth (locus YDR101C, strain arx1, stronger effect = lower value): 0.962 | normalized growth (locus YDR137W, strain rgp1, stronger effect = lower value): 0.269 (active) | normalized growth (locus YDR150W, strain NUM1, stronger effect = lower value): 0.959 | normalized growth (locus YDR159W, strain sac3, stronger effect = lower value): 0.465 (active) | normalized growth (locus YDR162C, strain NBP2, stronger effect = lower value): 0.803 (active) | normalized growth (locus YDR195W, strain ref2): 0.548 (active) | normalized growth (locus YDR297W, strain sur2, stronger effect = lower value): 0.479 (active) | normalized growth (locus YDR318W, strain mcm21, stronger effect = lower value): 0.917 (active) | normalized growth (locus YDR334W, strain swr1, stronger effect = lower value): 0.338 (active) | normalized growth (locus YDR335W, strain msn5, stronger effect = lower value): 0.698 (active) | normalized growth (locus YDR388W, stronger effect = lower value): 0.962 | normalized growth (locus YDR392W, strain spt3, stronger effect = lower value): 0.125 (active) | normalized growth (locus YDR502C, strain sam2, stronger effect = lower value): 0.929 | normalized growth (locus YEL003W, strain gim4, stronger effect = lower value): 0.416 (active) | normalized growth (locus YEL037C, strain rad23, stronger effect = lower value): 0.71 (active) | normalized growth (locus YEL061C, strain CIN8 (second series), stronger effect = lower value): 0.701 (active) | normalized growth (locus YEL061C, strain CIN8, stronger effect = lower value): 0.906 (active) | normalized growth (locus YER015W, strain faa2, stronger effect = lower value): 0.491 (active) | normalized growth (locus YER016W, strain bim1, stronger effect = lower value): 0.612 (active) | normalized growth (locus YER110C, stronger effect = lower value): 1 | normalized growth (locus YER111C, strain swi4, stronger effect = lower value): 0.581 (active) | normalized growth (locus YER155C, strain BEM2 (second series), stronger effect = lower value): 0.348 (active) | normalized growth (locus YER155C, strain BEM2, stronger effect = lower value): 0.767 (active) | normalized growth (locus YER167W, strain BCK2, stronger effect = lower value): 0.921 | normalized growth (locus YFR010W, strain ubp6, stronger effect = lower value): 0.561 (active) | normalized growth (locus YGL078C, strain dbp3, stronger effect = lower value): 0.977 | normalized growth (locus YGL086W, strain mad1, stronger effect = lower value): 0.936 | normalized growth (locus YGL167C, strain pmr1, stronger effect = lower value): 0.738 (active) | normalized growth (locus YGL173C, strain kem1, stronger effect = lower value): 0.31 (active) | normalized growth (locus YGL227W, strain vid30, stronger effect = lower value): 0.854 (active) | normalized growth (locus YGL240W, strain doc1, stronger effect = lower value): 0.605 (active) | normalized growth (locus YGL248W, strain PDE1, stronger effect = lower value): 0.845 (active) | normalized growth (locus YGL253W, strain hxk2, stronger effect = lower value): 0.37 (active) | normalized growth (locus YGR135W, strain pre9, stronger effect = lower value): 0.936 | normalized growth (locus YGR252W, strain gcn5, stronger effect = lower value): 0.873 | normalized growth (locus YHR013C, strain ard1, stronger effect = lower value): 0.203 (active) | normalized growth (locus YHR027C, strain rpn1, stronger effect = lower value): 0.45 (active) | normalized growth (locus YHR030C, strain SLT2, stronger effect = lower value): 0.947 and 0.918 | normalized growth (locus YHR079C, strain IRE1 (second series), stronger effect = lower value): 0.976 | normalized growth (locus YHR079C, strain IRE1, stronger effect = lower value): 0.945 | normalized growth (locus YHR094C, strain hxt1, stronger effect = lower value): 0.988 | normalized growth (locus YHR129C, strain ARP1, stronger effect = lower value): 0.838 (active) | normalized growth (locus YHR142W, strain chs7, stronger effect = lower value): 0.387 (active) | normalized growth (locus YHR200W, strain rpn10, stronger effect = lower value): 0.964 | normalized growth (locus YIL066C, strain RNR3, stronger effect = lower value): 0.801 (active) | normalized growth (locus YIL073C, strain SPO22, stronger effect = lower value): 0.863 | normalized growth (locus YIL125W, strain kgd1, stronger effect = lower value): 0.942 | normalized growth (locus YIR030C, strain dcg1, stronger effect = lower value): 0.958 | normalized growth (locus YJL092W, strain hpr5, stronger effect = lower value): 0.686 (active) | normalized growth (locus YJL095W, strain BCK1 (second series), stronger effect = lower value): 0.405 (active) | normalized growth (locus YJL095W, strain BCK1, stronger effect = lower value): 0.784 (active) and 0.865 (active) | normalized growth (locus YJL115W, strain asf1, stronger effect = lower value): 0.741 (active) | normalized growth (locus YJL129C, strain trk1, stronger effect = lower value): 0.482 (active) | normalized growth (locus YJL134W, strain LCB3, stronger effect = lower value): 0.967 | normalized growth (locus YJL154C, strain vps35, stronger effect = lower value): 0.689 (active) | normalized growth (locus YJL164C, strain tpk1, stronger effect = lower value): 0.289 (active) | normalized growth (locus YJL166W, strain qcr8, stronger effect = lower value): 0.233 (active) | normalized growth (locus YJL168C, strain set2, stronger effect = lower value): 0.979 | normalized growth (locus YJL187C, strain SWE1 (second series), stronger effect = lower value): 0.897 | normalized growth (locus YJL187C, strain SWE1, stronger effect = lower value): 0.457 (active)

Source: PubChem BioAssay AID1159580 (chemical genetic matrix, 2015)
